# High-throughput results (PubChem)
# SKN-1 inh – suppressors of acrylamide-induced Pgst-4::GFP reporter in worms, primary screen, SKN-1 inhibitor project, whole organism, uHTS, GFP/RFP fluorescence ratio, strain VP596; AID 624304, 2012; inhibition, % at 21.8 µM; actives 0.49% (n = 360,000); C. elegans VP596 Pgst-4::GFP/RFP ratio, 24 h;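 active = interference check ratio from 0.5 to 1.5 plus GFP to RFP signal ratio inhibition reaching or exceeding a fixed threshold, cut at about 30% in these data, passing the limit was not always enough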
# MEKK2 WT-MEK5 – modulators of MEK5 binding to wildtype MEKK2, primary screen, biochemical, multiplex bead flow cytometry, Alexa488-MEK5 | Mitogen-activated protein kinase kinase kinase 2 (Homo sapiens), Q9Y2U5 | Alexa488-MEK5 binding to MEKK2 WT; actives lie on both sides | actives 1.1% (n = 290,000) | binding response (% of control), % at 10 µM | AID 1531, 2009; in the data active = binding response below about 67% or above about 130%
# MEKK3 PB1 HTS – modulators of MEKK3-MEK5 PB1 binding, primary screen, biochemical, wildtype MEKK3, multiplex bead flow cytometry, Alexa488-MEK5; Mitogen-activated protein kinase kinase kinase 3 (Homo sapiens), Q99759; binding response (% of control), % at 10 µM; bead-based flow cytometry, Alexa488-MEK5 binding to MEKK3; actives lie on both sides; 0 = blocked by unlabeled MEK5, 100 = vehicle; actives 1.4% (n = 290,000);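 active = binding response more than 3 SD above or below the average of its plate-row segment, actives on both sides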;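 note: Alexa488 bead fluorescence after subtracting the streptavidin-only scavenger bead signal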
# MEKK2 mut-MEK5 – MEK5 binding signal on mutant MEKK2 PB1, primary screen, biochemical, multiplex bead flow cytometry, Alexa488-MEK5; percent response, % at 10 µM; actives 0.35% (n = 290,000); Alexa488-MEK5 binding to MEKK2 mutant; in the data active = percent response above about 24%, passing the limit was not always enough
# CendR NRP1 mod – modulators of CendR peptide binding to NRP-1, primary screen, biochemical, fluorescence polarization, uHTS | Neuropilin-1 (Homo sapiens), O14786 | FAM-RPARPAR peptide binding to NRP-1 | inhibition, % at 25 µM | actives 0.85% (n = 360,000) | AID 602438, 2012;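 active = inhibition or corrected inhibition above about 18%, plus a signal ratio from 0.5 to 1.5, limit read from the data, passing the limit was not always enough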
# Numbers without * were called inactive; . = no result shown. A selection: hits, their analogues and other compounds. The true share with any hit is near 3.2%.
SMILES,SKN-1 inh,MEKK2 WT-MEK5,MEKK3 PB1 HTS,MEKK2 mut-MEK5,CendR NRP1 mod
COCOc1ccc(C=O)cc1OCOC,-8,103,103,1,22*
CC1=N/C(=C\c2ccc([N+](=O)[O-])cc2)C(=O)N1c1ccc(F)cc1F,8,103,103,1,6
COc1cccc(NC(=S)N(Cc2cccc(Br)c2)CC2CCC(C(=O)O)CC2)c1 (stereo not drawn),-2,91,95,-5,30*
CC1CC(C)CN(S(=O)(=O)CCNC(=O)c2ccc3c(c2)OCO3)C1 (stereo not drawn),2,.,.,.,-11
Cc1cc(C)n(CC(O)Cn2c(C)c(C)c3ccccc32)n1 (stereo not drawn),63*,101,105,6,-97
CCCC(=O)N(CCN1CCOCC1)c1nc2c(OCC)cccc2s1,40*,97,101,-1,-8
COc1ccc(OC)c(NC(=O)C2CCCN(S(C)(=O)=O)C2)c1 (stereo not drawn),9,107,105,11,-9
CC(C)NC(=O)COc1coc(CN2CCN(c3ccccc3)CC2)cc1=O,1,108,107,10,23*
CC1CC(C)CN(CCCNC(=O)C2CCN(c3nnc(-n4cccc4)s3)CC2)C1 (stereo not drawn),7,155*,100,20,3
COc1ccc(CN2C[C@@H](CO)O[C@@H](n3cnc4c(NC5CCC5)ncnc43)C2)cc1,-3,.,.,.,-2
COc1cc(CCCN2C(=O)C(=O)NC[C@@H]2c2ccccc2)cc(OC)c1OC,9,94,94,1,-6
COCCN1C(=O)COc2ccccc2C1C(=O)Nc1c(C)cccc1C (stereo not drawn),18,.,.,.,7
O=C1CCCN1CCCNc1nc(NCc2cccs2)nc2ccsc12,21,.,.,.,26*
COc1ccccc1-c1noc(-c2cccs2)n1,19,97,98,-2,-3
Cc1cccc(N2CCN(C(=O)c3ccnn3C)CC2)c1C,4,102,100,1,25*
CC(=C/c1ccco1)/C=N/N1CCN(c2ccccc2)CC1,36*,103,102,0,-1
Cc1cccc(S(=O)(=O)NC(=O)C2(C)CCN2C(=O)c2sccc2C)c1 (stereo not drawn),20,.,.,.,-2
COC(=O)c1cccc(CC2(C)C(=O)Nc3ccc(OC(F)(F)F)cc32)c1 (stereo not drawn),37*,.,.,.,-6
CCCCNC(=O)COC(=O)c1cc(S(=O)(=O)N2CCCCCC2)ccc1OC,40*,100,98,-2,12
Clc1ccc(OCCCCCN2CCOCC2)cc1,39*,112,109,11,3
CCCOC(=O)C[N+](C)(C)CCOC1CC2CCC1(C)C2(C)C (stereo not drawn),-2,97,92,-10,7
C=C1CCN(C(C(=O)OC)C(C)C)S(=O)(=O)c2ccc(F)cc21 (stereo not drawn),-1,90,92,2,28*
C/C(=N\N=c1/sc2ccccc2n1C)c1ccccn1,36*,94,91,-6,26*
COc1ccc(/C=N/NC(=O)Cc2csc(Nc3cccc(C(F)(F)F)c3)n2)cc1C,37*,91,90,-4,-3
Cc1cc(CNC[C@H]2O[C@@H](n3ccc(=O)[nH]c3=O)[C@H](O)[C@@H]2O)no1,-12,.,.,.,4
SMILES,SKN-1 inh,MEKK2 WT-MEK5,MEKK3 PB1 HTS,MEKK2 mut-MEK5,CendR NRP1 mod
CCc1ccccc1NC(=O)CN(C)C(=O)Cn1cnc2ccc(Cl)cc2c1=O,-5,.,.,.,0
Cc1cc(N(C)C)ccc1N=Nc1ccc2ncccc2c1,69*,85,77,9,1
CC1CN(C(=O)c2cccc(Oc3ccccc3)c2)CC(C)O1 (stereo not drawn),-8,107,101,5,4
COCCCNC(=O)c1ccc2c(=O)n(Cc3ccc(Cl)cc3)c(=S)[nH]c2c1,-6,103,105,3,6
O=C(Nc1ccc(Nc2ccccc2)cc1)c1ccc(Cl)cc1[N+](=O)[O-],-6,.,.,.,20
CC(=O)Nc1c2c3c(cccc3n(C)c1=O)C(=O)c1ccccc1-2,8,95,86,-12,53*
COc1ccccc1N(C)S(=O)(=O)c1ccc(Cl)c(C(=O)Nc2ccccc2N2CCOCC2)c1,3,.,.,.,-3
Cn1nnnc1SCC(=O)N1CCN(c2ccccc2)CC1,-7,104,101,8,16
Cc1ccc(S(=O)(=O)N2CCOCC2)cc1NC(=O)COC(=O)c1ccc(OCc2c(C)noc2C)cc1,1,99,96,-2,8
C#CCOCC1CN(C)C(=O)O1 (stereo not drawn),-7,.,.,.,-2
CC1CCCCC1N1CN=C(Nc2nc3ccccc3s2)NC1 (stereo not drawn),56*,105,100,3,-4
Clc1ccccc1-c1nc(-c2ccncc2)no1,46*,103,100,-3,2
CCc1ccc(-c2nc(-c3ccncc3)no2)cc1,48*,104,105,3,6
COc1ccc(OC)c(NC(=O)COc2cc(O)c3c(c2)OC(C)(C)CC3=O)c1,2,.,.,.,-11
O=C(NCc1cccs1)c1ccc(S(=O)(=O)N2CCOCC2)cc1,2,68,65,-15,21*
COc1ccc(/C=C(\C#N)C(=O)NCC2CCCO2)cc1OC (stereo not drawn),36*,88,75,-4,14
CCOc1ccc2nc(NC(=O)c3ccco3)sc2c1,35*,104,81,2,-9
O=C(NNC(=O)c1ccc2ccccc2c1)c1ccc(Cl)c(Cl)c1,15,.,.,.,26*
CN1C(=O)c2oc3ccccc3c(=O)c2C1c1ccccn1 (stereo not drawn),8,104,106,6,33*
Cc1ccc(NC(=O)c2cc(N3C(=O)C4CCCCC4C3=O)ccc2N2CCOCC2)cc1 (stereo not drawn),4,89,100,-6,25*
Cc1nn(-c2ccccc2)nc1CNC(=O)C1CCC1,6,99,103,8,25*
COc1ccccc1OCCNC(=O)CCC(=O)N1CCOCC1,15,.,.,.,4
CC(=O)C1=CCC(c2cccs2)N(S(=O)(=O)c2ccc(C)cc2)C1 (stereo not drawn),4,.,.,.,0
CCN(CC)c1ccc(NC(=O)CN2CCN(CC(=O)Nc3ccccc3OC)CC2)cc1,17,104,105,4,0
CCc1ccc(OCCNc2cc(N3CCNC(C)C3)ccc2[N+](=O)[O-])cc1 (stereo not drawn),3,.,.,.,-20
Fc1ccc(CNc2nc(-c3ccccc3)nc3ccccc23)cc1,46*,101,98,-3,0
